# Data published in PubChem BioAssay AID2014 (Sanford-Burnham Center for Chemical Genomics, 2009).
# In all, about 290,000 compounds went through this assay and about 3,000 (1%) were called active. How the calls were made is not given here. Shown is part of a subset that was picked to be rich in actives.
# Target: Polyadenylate-binding protein 1 (Homo sapiens) (UniProt P11940)
# Assay: blockers of PABP interaction with poly(A) – biochemical, fluorescence polarization, uHTS, primary screen (AID 2014);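 further: calls also rest on retests at 20 µM and on dose response follow-up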
# Conditions: PABP-poly(A) RNA binding, stronger effect = higher value
# Sequence of Polyadenylate-binding protein 1 (Homo sapiens) (P11940 whole entry, looked up): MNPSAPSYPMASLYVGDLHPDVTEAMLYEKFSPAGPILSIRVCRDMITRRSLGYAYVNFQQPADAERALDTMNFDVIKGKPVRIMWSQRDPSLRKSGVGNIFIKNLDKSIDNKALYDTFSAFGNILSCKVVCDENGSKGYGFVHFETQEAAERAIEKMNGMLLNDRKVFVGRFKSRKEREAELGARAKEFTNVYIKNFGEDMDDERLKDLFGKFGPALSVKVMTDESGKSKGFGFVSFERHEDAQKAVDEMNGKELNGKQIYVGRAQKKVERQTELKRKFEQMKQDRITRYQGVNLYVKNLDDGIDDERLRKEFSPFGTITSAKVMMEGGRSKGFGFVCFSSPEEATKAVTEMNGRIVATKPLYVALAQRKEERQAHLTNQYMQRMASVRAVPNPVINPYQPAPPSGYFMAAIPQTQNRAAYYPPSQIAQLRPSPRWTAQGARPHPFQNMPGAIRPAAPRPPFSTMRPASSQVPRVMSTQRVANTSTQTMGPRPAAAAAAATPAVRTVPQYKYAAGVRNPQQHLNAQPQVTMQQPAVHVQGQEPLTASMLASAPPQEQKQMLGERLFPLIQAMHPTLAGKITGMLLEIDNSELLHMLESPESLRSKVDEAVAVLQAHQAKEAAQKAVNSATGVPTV
SMILES,inhibition (at 35 µM),"inhibition (confirmation repeats, at 20 µM) [%]"
CN1CCc2nc(SC(C(=O)O)c3ccccc3)c(C#N)c(-c3cccs3)c2C1 (centres undefined),68.1% (active),
O=C(c1cc(-c2ccc(O)cc2)on1)N1CCOCC1,2.9% (inactive),
Cc1ccc(C(=O)NC2CCN(C(=O)Nc3ccccc3Cl)CC2)cc1,8.2% (inactive),
C=CCn1c(=S)[nH]c2scc(-c3ccco3)c2c1=O,69.3% (active),
Cc1cc(/C=C2/C(=N)N3C(=NC2=O)SN=C3S(C)(=O)=O)c(C)n1-c1ccccc1,-5.5% (inactive),11.8
O=C(N/N=C/c1cc(Cl)cc([N+](=O)[O-])c1O)C(O)(c1ccccc1)c1ccccc1,30.5% (inactive),
CCc1ccccc1NC(=O)c1cc(-c2ccc3c(c2)OCO3)on1,3.5% (inactive),
CC1(C)CC(=O)C(C2c3ccccc3S(=O)(=O)c3ccccc32)C(=O)C1,62.9% (active),
COc1ccc(NC(=O)c2cc([N+](=O)[O-])ccc2NC(=O)CNC2CCCCC2C)c(OC)c1 (centres undefined),9.1% (inactive),
CCCS(=O)(=O)N1CCN=C1SCc1cccc(F)c1,-1.7% (inactive),
CC(=O)c1cnc(SCCN2C(=O)c3ccccc3C2=O)nc1C,-5.5% (inactive),
Cc1ccc(S(=O)(=O)N(CC(=O)NCc2ccco2)c2ccccc2C)cc1,3% (inactive),
O=C(COc1ccc(/C=N/NC(=O)c2ccc(O)cc2)cc1)Nc1ccc([N+](=O)[O-])cc1,94.5% (active),77.2
CCOC(=O)c1sc2nc(CSc3ccccc3)[nH]c(=O)c2c1C,9.6% (inactive),
Cc1nn(Cc2ccccc2)c2c1C(c1ccccc1)C(C#N)=C(N)O2 (centres undefined),5.6% (inactive),
Cc1ccc2[nH]c3c(c2c1)CN(C(=O)CN1CCN(c2ccccc2)CC1)CC3,90.5% (active),
CC(C)(C)C(=O)OCc1nc(-c2ccc(O)c(O)c2)cs1,10% (inactive),
Cc1ccc(CNC(=O)CCN2C(=O)[C@@H]3Cc4ccccc4CN3C2=O)cc1,10.4% (inactive),
O=C(Nc1ccc(Br)cc1F)C1CC(=O)N(C2CCCCC2)C1 (centres undefined),-1% (inactive),
O=C(NCCN1CCOCC1)c1ccc(/C=C2\Sc3ccccc3N(Cc3ccc(F)cc3)C2=O)cc1,-1.5% (inactive),

SMILES,inhibition (at 35 µM),"inhibition (confirmation repeats, at 20 µM) [%]"
O=[N+]([O-])c1cc(Cl)cc(/C=N/NC(=S)Nc2cc(S(=O)(=O)N3CCOCC3)ccc2Cl)c1O,70.2% (active),
CC(C)(C)C(=O)CN1C2=NCCN2c2ccccc21,-8.1% (inactive),
Cc1ccc(C)c(C(C)NC(=O)C2CCCO2)c1 (centres undefined),102% (active),
CN(C(=O)c1c(Cl)cnn1C)C12CC3CC(CC(C3)C1)C2,86.8% (active),75
COc1cc(/C=C/C(=O)N2CCc3ccccc3C2)cc(OC)c1OC,2.6% (inactive),
CCc1c(C)nc2cc(-c3cccs3)[nH]n2c1=O,3.2% (inactive),
COc1cccc(S(=O)(=O)NCc2ccc(C(=O)NCc3ccccn3)cc2)c1,1.8% (inactive),
CCOC(=O)c1c(C)[nH]c(C2=NNC(=NC(C)COC)SC2)c1C (centres undefined),50.4% (active),104
NS(=O)(=O)c1ccc(-c2ccc(/C=C3\SC(=O)NC3=O)o2)cc1,7.1% (inactive),
Cc1ccc(C)c(SCc2nc3sc(C(=O)O)c(C)c3c(=O)[nH]2)c1,-4% (inactive),
c1coc(-c2nc3nc4ccccc4n3nc2-c2ccco2)c1,63.7% (active),
CS(=O)(=O)N1CCN=C1SCc1ccc(F)cc1,0.3% (inactive),
CCc1nnc(NC(=O)c2nc3nccc(C)n3n2)s1,-2.3% (inactive),
CC1(C)Oc2ccc3ccc(=O)oc3c2/C(=N/O)C1=O,-7% (inactive),
O=c1ccc2cc(S(=O)(=O)Nc3ccccc3F)ccc2o1,-1.5% (inactive),
CC(=O)Nc1ccc(NC(=O)CN2C(=O)COc3ccc(S(=O)(=O)N4CCCCC4)cc32)cc1,0% (inactive),
COc1ccc(N(Cc2ccc(N(C)C)cc2)C(=O)c2ccc(S(C)(=O)=O)cc2)cc1,-1.6% (inactive),
CCOC(=O)c1c(C)[nH]c2c1-c1ccccc1C(=O)C2=O,-3.9% (inactive),
CN(C(=O)COC(=O)c1cc(-c2ccco2)nc2ccccc12)C1CCS(=O)(=O)C1 (centres undefined),77.7% (active),
CC(=O)NS(=O)(=O)c1ccccc1,8.1% (inactive),

SMILES,inhibition (at 35 µM),"inhibition (confirmation repeats, at 20 µM) [%]"
C[C@@H]1CC[C@@]2(OC1)O[C@H]1C[C@H]3[C@@H]4CC=C5C[C@@H](O)[C@H](O)C[C@]5(C)C4CC[C@]3(C)[C@H]1[C@@H]2C (some centres undefined),7.2% (inactive),
COc1ccc(Cc2nnc(NC(=O)c3ccc(OC)cc3OC)s2)cc1,-6% (inactive),
O=C(CN1CCC(O)(c2cccc(C(F)(F)F)c2)CC1)NCCc1ccccc1,-5% (inactive),
CN(C)CCCNC(=S)N1CCC(c2nc3ccccc3[nH]2)CC1,-6% (inactive),
COc1ccccc1N(CC(=O)Nc1ccccc1C(=O)N1CCCC1)S(C)(=O)=O,0.7% (inactive),
Cc1cc(C)cc(NC(=O)CCN2C(=O)c3ccccc3C2=O)c1,0.7% (inactive),
Cc1nc2nc(SCC(=O)NCc3ccco3)nn2c(C)c1Cc1ccccc1,10.6% (inactive),
NC(=O)c1c(NC(=O)CSc2nc(N)cc(=O)[nH]2)sc2c1CCCC2,9.6% (inactive),
O=C(NCCCNCc1ccccc1)c1ccc(/C=N/O)nc1,-3.1% (inactive),
COc1ccc(NC(=O)NN2CCN(C)CC2)c(OC)c1,-2.5% (inactive),
CC1(C(=O)NCCc2c[nH]c3ccccc23)C=CC2(CCCCC2)N1C(=O)c1ccccc1 (centres undefined),4.3% (inactive),
O=C(CCN1C(=O)[C@H]2CC=CC[C@H]2C1=O)NCc1nc(-c2ccccc2)no1,15.4% (inactive),
O=C(CN1CCCC1)N1CCN(c2ccccc2)CC1,0.4% (inactive),
O=C(COc1ccc(Cl)cc1)Nc1ccccc1CO,4.7% (inactive),
Cc1c(C(=O)N2CCN(c3ccc(F)cc3)CC2)oc2c1C(=O)CCC2,5.7% (inactive),
CC1(C(=O)N/N=C/c2cc3c(cc2Br)OCO3)CC1(Br)Br (centres undefined),-5.1% (inactive),
O=C(CCN1CCCO1)N1CCCC(N2CCN(c3cccc(C(F)(F)F)c3)CC2)C1 (centres undefined),-17.5% (inactive),
CC(=O)c1ccc(OC(=O)N2CCOCC2)cc1,-1.2% (inactive),
c1ccc(C2=Nc3cccc4cccc(c34)N2)cc1,11.1% (inactive),
CCc1ccc(OCC2c3cc(OC)c(OC)cc3CCN2C(C)=O)cc1 (centres undefined),6.8% (inactive),
